Growth data for nine compounds are collected here from PubChem BioAssay (NCI).

Some test systems named below: SR leukemia; RPMI-8226 leukemia; OVCAR-8 ovarian; OVCAR-5 ovarian; OVCAR-4 ovarian; SK-OV-3 ovarian; IGROV1 ovarian; OVCAR-3 ovarian; NCI/ADR-RES ovarian.
Holding throughout (test): NCI-60 one-dose screen, 48 h (100 = growth as untreated, 0 = no growth, -100 = all killed)
Common to all, as to details: 10 µM unless noted

The panel holds about 83,000 compounds, 20% with a hit somewhere; the sample as a whole holds those more often.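 Single-concentration screen, 48 h exposure, 96-well plates. Endpoint: percent growth. Below 10 = active.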 Values without a mark were called inactive. Activity calls are given as the source filed them.

With `CCNC(=O)C#Cc1ccc2c(C(=Nc3ccc(CN(C)C)cc3)c3ccccc3)c(O)[nH]c2c1`, the growth is -13.6% (active) in the assay on SR leukemia; 30% in the assay with RPMI-8226 leukemia; 48.3% with OVCAR-8 ovarian; 5.7% (active) in the assay with OVCAR-5 ovarian; 51.9% with OVCAR-4 ovarian; 10.8% in the assay with SK-OV-3 ovarian. The growth in the assay with IGROV1 ovarian is 5.41% (active); in the assay on OVCAR-3 ovarian, 51%; in the assay on NCI/ADR-RES ovarian, 54.3%.

With `CO[C@@H](C)Cn1c(=O)n(C)c2cnc3ccc(-c4cncc(C(C)(C)O)c4)cc3c21`, the growth in the assay on SR leukemia is -2.77% (active); with RPMI-8226 leukemia, -16.8% (active); with OVCAR-8 ovarian, -13% (active); in the assay on OVCAR-5 ovarian it was 5.28% (active); in the assay with OVCAR-4 ovarian, -14.6% (active); in the assay on SK-OV-3 ovarian, -36.5% (active). Besides, the results for the growth with IGROV1 ovarian, in the assay with OVCAR-3 ovarian and in the assay with NCI/ADR-RES ovarian were -25.7% (active), 8.39% (active) and -1.12% (active), respectively.

On to `CC[C@@H]1C(=O)N(C)c2cnc(Nc3ccc(C(=O)NC4CCC(N5CCN(CC6CC6)CC5)CC4)cc3OC)nc2N1C(C)C` (stereo partly specified), for which the growth in the assay on SR leukemia is -11.5% (active); in the assay with RPMI-8226 leukemia it was -42.8% (active); with OVCAR-8 ovarian it was 1.34% (active); in the assay on OVCAR-5 ovarian, 22.5%; with OVCAR-4 ovarian, 24.8%; in the assay on SK-OV-3 ovarian it was -68.8% (active). In addition, the growth is -18.5% (active) in the assay on IGROV1 ovarian, -13.8% (active) in the assay on OVCAR-3 ovarian and 25.8% in the assay on NCI/ADR-RES ovarian.

On to `O=C1C=CC2(NN=C(c3ccccc3)N2c2cccc(Cl)c2)C(Cl)=C1` (stereo unspecified), for which the growth in the assay with SR leukemia is 67.3%; with RPMI-8226 leukemia, 58.6%; in the assay on OVCAR-8 ovarian, 76%; with OVCAR-5 ovarian, 92.3%; in the assay on OVCAR-4 ovarian it was 70.5%; with SK-OV-3 ovarian it was 70.7%. Further, the results for the growth in the assay on IGROV1 ovarian, in the assay on OVCAR-3 ovarian and with NCI/ADR-RES ovarian were 87.1%, 84.9% and 89.7%, respectively.

Regarding `CN1CCN(c2nc(C3=C(c4c[nH]c5ccccc45)C(=O)NC3=O)c3ccccc3n2)CC1`, the growth is 68.7% with SR leukemia; 97.8% in the assay with RPMI-8226 leukemia; 66.9% with OVCAR-8 ovarian; 25.1% with OVCAR-5 ovarian; 71.9% in the assay on OVCAR-4 ovarian; 87.1% with SK-OV-3 ovarian. In addition, the growth in the assay with IGROV1 ovarian was 75.4%; with OVCAR-3 ovarian, 110%; with NCI/ADR-RES ovarian, 85.1%.

In the case of `Cc1ccc(NC(=O)c2ccc(CN3CCN(C)CC3)cc2)cc1Nc1nc(-c2cccnc2)cs1`, the growth was -3.75% (active) in the assay on SR leukemia; 13.2% with RPMI-8226 leukemia; 34.5% in the assay on OVCAR-8 ovarian; 98.7% with OVCAR-5 ovarian; 62.6% in the assay on OVCAR-4 ovarian; 75.3% with SK-OV-3 ovarian. Moreover, the growth is 62.3% with IGROV1 ovarian, 79.6% with OVCAR-3 ovarian and 55.7% in the assay on NCI/ADR-RES ovarian.

As to `O=C(Nc1cccc(Cl)c1)Nc1ncc(CCNc2ncnc3ccsc23)s1`, the growth in the assay with SR leukemia was 19.3%; with RPMI-8226 leukemia, 7.45% (active); in the assay on OVCAR-8 ovarian, 1.53% (active); with OVCAR-5 ovarian, 64.6%; in the assay on OVCAR-4 ovarian it was 24.6%; in the assay on SK-OV-3 ovarian it was 47.5%. Also, the growth in the assay on IGROV1 ovarian was 36%; in the assay on OVCAR-3 ovarian, 38.3%; in the assay on NCI/ADR-RES ovarian it was 9.39% (active).

As for `O=C(NOCCO)c1cc(CN2OCCCC2=O)c(F)c(F)c1Nc1ccc(I)cc1F`, the growth with SR leukemia was 65.6%; with RPMI-8226 leukemia, 78.8%; in the assay with OVCAR-8 ovarian, 52.1%; with OVCAR-5 ovarian it was 20.2%; in the assay on OVCAR-4 ovarian, 64.5%; in the assay on SK-OV-3 ovarian, 52.3%. Also, the values for the growth in the assay on IGROV1 ovarian, in the assay on OVCAR-3 ovarian and with NCI/ADR-RES ovarian were 21.2%, 103% and 58.1%, respectively.

`C=CC(=O)Nc1cccc(Oc2nc(Nc3ccc(N4CCN(C)CC4)cc3)nc3ccsc23)c1`: the growth in the assay with SR leukemia is -23.5% (active); in the assay with RPMI-8226 leukemia, -29.8% (active); with OVCAR-8 ovarian, -38.8% (active); in the assay with OVCAR-5 ovarian, 8.45% (active); with OVCAR-4 ovarian, -63.6% (active); in the assay with SK-OV-3 ovarian it was -2.6% (active). Further, the growth with IGROV1 ovarian was -69.9% (active); with OVCAR-3 ovarian, -80.7% (active); with NCI/ADR-RES ovarian it was -3.05% (active).
